In PubChem BioAssay AID1508622 (National Center for Advancing Translational Sciences (NCATS), 2021):
Active and inactive are the calls of the source. The call rests on the fitted dose curve; in most records, active means well fitted activation curve with a large enough effect; inconclusive means small, poorly fitted or top-dose-only effect; inactive means no such curve, though single readings can be large or run the other way.

Test: Confirmatory qHTS for Identification of Small Molecule Activators of Huntingtin-Antisense Promoter Activity
Conditions: HEK293 HTT-AS promoter firefly luciferase reporter, 24 h; series mostly up to 57.5 µM; activity change, positive = activation: at the top concentration
In short: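 Plated reporter HEK293 cells (24 h) received library compounds at up to 57.5 uM final or 50 uM PTC124, incubated 24 h at 37C; firefly luciferase luminescence was then recorded with Dual-Glo reagent.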
Potency means the concentration at half of the fitted maximal effect.

Row | SMILES | activity change, positive = activation | Potency
1 | COc1ccccc1C(=O)Oc1c(Sc2ccccc2)c(C)nn1C(C)(C)C | -29% (inactive) | –
2 | CC(C)(C)c1ccc(C(=O)Nc2ccc3c(c2)CCCN3C(=O)c2cccs2)cc1 | -39.2% (inactive) | –
3 | Cc1ccc(C)c(OCCCC(C)(C)C(=O)O)c1 | 8.19% (inactive) | –
4 | COc1cc(NC(=O)c2cc3c(s2)-c2ccccc2OC3)cc(OC)c1OC | -24% (inactive) | –
5 | Cc1ccc(C)c(N2CCN(C(=O)C3CCN(c4nc(-c5ccc(C(C)C)cc5)no4)CC3)CC2)c1 | -94.5% (inactive) | –
6 | CCc1ccc(OCC2c3cc(OC)c(OC)cc3CCN2C(=O)COc2ccccc2)cc1 (stereo not drawn) | -22.3% (inactive) | –
7 | Cc1[nH]c2ccccc2c1CCNCc1ccc(C=CC(=O)NO)cc1 | – | 1.9 µM (active)
8 | COc1ccc(CCNC(=O)c2ccc3nc(Cc4ccccc4)oc3c2)cc1OC | -33.4% (inactive) | –
9 | Cc1nc(-c2ccc(F)cc2)sc1CCNC(=O)c1ccc(C(C)(C)C)cc1 | -10% (inactive) | –
10 | FC(F)(F)c1cccc(Nc2c3c(nc4ccc(Cl)cc24)CCC3)c1 | -57.1% (inactive) | –
11 | CCc1ccc2c(c1)-c1ccccc1S(=O)(=O)N2CC(=O)N1CCC(C)CC1 | – | 12 µM (active)
12 | CC(=O)Nc1cccc(NC(=O)CSc2nccn2Cc2ccccc2)c1 | -54.9% (inactive) | –
13 | Cc1ccc(C)c(N2CCN(S(=O)(=O)c3ccc(C(=O)N(C)C)s3)CC2)c1 | -84.7% (inactive) | –
14 | COc1cc(C(=O)NCCSc2c(-c3ccccc3)[nH]c3ccccc23)cc(OC)c1OC | -36.2% (inactive) | –
15 | CCOc1ccc(NC(=O)c2ccc(F)c(S(=O)(=O)N(CC)Cc3ccccc3)c2)cc1 | -86.7% (inactive) | –
16 | Cc1ccccc1CN1c2ccccc2-c2nc(SCC(=O)Nc3cc(F)ccc3F)ncc2S1(=O)=O | -31% (inactive) | –
17 | COc1ccc(S(=O)(=O)NCCc2cc3ccc(C)c(C)c3[nH]c2=O)cc1 | -25.6% (inactive) | –
18 | CCc1ccc(NC(=O)CSc2nc(=O)n(Cc3cccnc3)c3c2CCC3)cc1 | -42.4% (inactive) | –
19 | COC(=O)C1CCN(S(=O)(=O)c2ccc(N3CCCCS3(=O)=O)cc2)CC1 | -35.7% (inactive) | –

Row | SMILES | activity change, positive = activation | Potency
20 | COc1ccc(C(=O)Nc2ccc(S(=O)(=O)N(Cc3ccccc3)c3ccccc3)cc2)cc1 | -92.2% (inactive) | –
21 | CCOc1ccc(OC(=O)c2c(-c3ccccc3Cl)noc2C)cc1 | -27% (inactive) | –
22 | COc1ccc(NC(=O)CSc2nc(-c3cccs3)cc(C(F)(F)F)n2)cc1OC | -94.1% (inactive) | –
23 | O=C(NCc1cccc(Cl)c1)C1CCCN(c2nn3cc(-c4ccc(F)cc4)nc3s2)C1 (stereo not drawn) | -56.7% (inactive) | –
24 | Cc1cccc(OCC(=O)Nc2ccc3c(c2)N(C)C(=O)c2ccccc2S3)c1 | -27.1% (inactive) | –
25 | CCN(CC)S(=O)(=O)c1ccc(C(=O)NCCSc2c(-c3ccc(OC)cc3)[nH]c3ccccc23)cc1 | -9.42% (inactive) | –
26 | COC(=O)c1c(C)oc2ccc(N(C(=O)c3ccncc3)S(=O)(=O)c3ccc(Br)cc3)cc12 | -95% (inactive) | –
27 | CC(C)c1ccc(NC(=O)c2ccc(F)c(S(=O)(=O)N3CCCCCC3)c2)cc1 | -29.2% (inactive) | –
28 | CCOc1ccccc1NC(=O)c1ccc(F)c(S(=O)(=O)N2CCN(c3ccc(F)cc3)CC2)c1 | -32.4% (inactive) | –
29 | COc1cccc([C@@H](C)NCCCc2ccccc2Cl)c1 | -23.4% (inactive) | –
30 | COC(=O)c1c(C)oc2ccc(N(C(=O)c3ccncc3)S(=O)(=O)c3cc(C)c(C)cc3C)cc12 | -93.4% (inactive) | –
31 | Cc1ccc(-n2ccnc(NCCc3ccc(S(N)(=O)=O)cc3)c2=O)c(C)c1 | -32.3% (inactive) | –
32 | CCOc1ccccc1C(=O)Nc1ccc(-n2nncc2-c2ccccc2)cc1 | -10.4% (inactive) | –
33 | Cc1ccc(SCc2nc(-c3ccc(C(=O)NCC(C)c4ccccc4)cc3)oc2C)cc1 (stereo not drawn) | -29.4% (inactive) | –
34 | Cc1ccc(C)c(N2CCN(C(=O)Cn3cnc4nc5c(cc4c3=O)CCCC5)CC2)c1 | -40.7% (inactive) | –
35 | COc1ccc(C(=O)Nc2ccc(-c3cc4ccccc4oc3=O)c(C)c2)cc1Br | -18.9% (inactive) | –
36 | CC(=O)N1CCCc2cc(S(=O)(=O)N(C)CC(=O)Nc3ccc(F)cc3Cl)ccc21 | -30.4% (inactive) | –
37 | CCOC(=O)c1cnc2ccc(OC)cc2c1Nc1ccc(OCc2ccccc2Cl)cc1 | -79.2% (inactive) | –
38 | Cc1cccc(N2CCN(C(=O)C3CCCN(S(=O)(=O)c4ccc5c(c4)oc(=O)n5C)C3)CC2)c1C (stereo not drawn) | -60.9% (inactive) | –
